# Measured values: PubChem BioAssay AID1347075 (National Center for Advancing Translational Sciences (NCATS), 2019)
# The campaign covered roughly 400,000 compounds. About 5,500 (1.4%) were called active. Another 9% or so got no clear call; they are omitted. Calls follow the shape of the dose curve; as a rule, active = well fitted cell-killing curve with a large enough effect; inconclusive = small, poorly fitted or top-dose-only effect, or effect the other way; inactive = flat fitted curve, though single readings scatter. Shown is part of a subset that was picked to be rich in actives.
# Assay: qHTS assay for MDR1-selective chemotherapeutics: Primary screen using the parental adenocarcinoma cell KB-3-1; also: nearly all actives have a fitted effect of over 60% in size
# Settings: KB-3-1 viability, CellTiter-Glo ATP luminescence, 72 h; series mostly up to 46.1 µM; activity change, negative = cytotoxic: at the top concentration
# Outline: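 Cells are dispensed, compounds pinned in, plates held at 37 °C for 72 h, then CellTiter-Glo is added and luminescence read after 10 minutes. Cell line: parental KB-3-1 in phenol-red-free DMEM, 10% FBS.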
# % is scaled to controls: 0 for no effect and ±100 for the full control effect; potency is read from the fitted curve at half-maximal effect.
SMILES,"activity change, negative = cytotoxic",Potency
COc1ccc(C(=O)NNc2cc(C)nc(NNC(=O)c3ccc(OC)cc3)n2)cc1,0% (inactive),
CN(Cc1cn(Cc2ccc(C(F)(F)F)cc2)nn1)C1CN(Cc2cn(Cc3ccc(C(F)(F)F)cc3)nn2)S(=O)(=O)C1 (stereo not given),,10.3 µM (active)
CCC1CCCCN1S(=O)(=O)c1ccc(NC(=O)c2cc(=O)c3ccccc3o2)cc1 (stereo not given),1.72% (inactive),
Cc1ccc(CN2CCC(CNC(=O)c3cnn(-c4ccccc4Cl)c3C3CCN(C(=O)OC(C)(C)C)CC3)CC2)cc1,-10% (inactive),
COc1ccc(-c2nnc(SCC(=O)Nc3ccccc3C)o2)cc1OC,-8.33% (inactive),
O=C1/C(=C\c2ccccc2Cl)SC(=S)N1CCC(=O)N1CCCc2ccccc21,,23.1 µM (active)
Cc1ccc(-n2c(SCC(=O)Nc3cccc(F)c3)nc3c(oc4ccccc43)c2=O)cc1C,-1.05% (inactive),
CCOc1[nH]n(-c2ccc(Cl)cc2)c(=O)c1C=Nc1ccc(O)cc1,,18.4 µM (active)
COc1ccc(Nc2cc(=O)oc3ccccc23)cc1,,4.11 µM (active)
CCOCCCNC(=O)c1c(NC(=O)Cc2coc3c(C)c(C)ccc23)sc2c1CCC2,6.28% (inactive),
CCOc1ccc(NC(=O)CCC(=O)N2CC(C)Oc3ccc(C)cc32)cc1 (stereo not given),-8.02% (inactive),
Cc1ccc(-c2nc(=N)sn2Cc2ccccc2)cc1,-13.7% (inactive),
O=C1CCCN1C(=O)COc1ccc([N+](=O)[O-])cc1,-1.51% (inactive),
CSc1ccc(CCNC(=O)c2ccc3c(c2)nc2n3CCOC2)cc1,-7.69% (inactive),
Cc1ccccc1CCNC(=O)C1CCN(c2nc3ccccc3nc2C(F)(F)F)CC1,-10.5% (inactive),
CC(=O)Nc1ccc(NC(=O)c2cc3sccc3n2Cc2ccc(F)cc2)cc1,3.11% (inactive),
CN(C)c1ccc(/C=C/C(=O)c2ccc(O)cc2)cc1[N+](=O)[O-],,20.6 µM (active)
CCOC(=O)c1c(C)[nH]c(C)c1S(=O)(=O)N1CCCC(C(=O)NCc2ccccc2Cl)C1 (stereo not given),2.01% (inactive),
COc1ccc(CCNC(=O)Nc2ccc3c(c2)c(=O)n(C)n3C)cc1OC,0% (inactive),
COc1ccccc1OCCCn1c(-c2ccc(Cl)cc2)nc2ccccc2c1=O,1.77% (inactive),
CCOC(=O)c1c(C)[nH]c(C(=O)COc2ccc3c(c2)OCO3)c1C,6.21% (inactive),
CCOc1ccccc1CNC(=O)c1cnc2c(-c3ccc(OCC)c(OCC)c3)c(C)nn2c1C,4.74% (inactive),
C=CCn1c(SCc2c(C)noc2C)nc2sc3c(c2c1=O)CCC(C)C3 (stereo not given),,4.11 µM (active)
Cc1ccc(C(=O)COC(=O)C(Cc2c[nH]c3ccccc23)NC(=O)c2ccc(Br)cc2)cc1 (stereo not given),16.8% (inactive),
NS(=O)(=O)c1ccc(NC(=O)C(=O)Nc2ccc3nc4n(c(=O)c3c2)CCCCC4)cc1,0.279% (inactive),

SMILES,"activity change, negative = cytotoxic",Potency
Cc1ccc(-c2nc(CS(=O)(=O)CC(=O)NCc3ccccc3Cl)c(C)o2)cc1,16.7% (inactive),
Cc1ccc(-c2ccc(CN3C(C(C)C)C(=O)N(Cc4cn(CCC5OCCO5)nn4)CCS3(=O)=O)cc2)cc1 (stereo not given),,18.4 µM (active)
COc1ccccc1CNC(=O)CS(=O)(=O)c1cccc2nsnc12,-7.34% (inactive),
CCc1ccc(CCC(=O)Nc2ccc(S(N)(=O)=O)cc2)o1,11% (inactive),
CCOc1ccc(/C=C(\C#N)c2nc3ccccc3c(=O)[nH]2)cc1OC,8.7% (inactive),
COc1cc(C(=O)Nc2ccc(OCc3cc(=O)n4cc(C)sc4n3)cc2)cc(OC)c1OC,-3.16% (inactive),
Cc1ccc(C)c(S(=O)(=O)N2CCN(c3ncnc4sccc34)CC2)c1,,9.2 µM (active)
COc1ccc(C(F)(F)F)cc1NC(=O)c1sc2nc(-c3cccs3)ccc2c1N,,inactive
COc1cc(NS(=O)(=O)c2ccc3ccccc3c2)c2ncccc2c1,,6.51 µM (active)
Cc1cccc2c1-c1sc(C(=O)Nc3ccc(F)cc3F)cc1CO2,-20.5% (inactive),
COc1ccc(NC(=S)SC)cc1OC,-0.174% (inactive),
Cc1cc(NC(=O)COc2ccccc2C#N)no1,4.1% (inactive),
COc1ccc(NC(=O)c2ccc3nc(CCc4ccccc4)oc3c2)c(OC)c1,-1.55% (inactive),
CC[C@H]1CN2CCc3cc(OC)c(OC)cc3[C@@H]2C[C@@H]1C[C@H]1NCCc2cc(OC)c(OC)cc21,,0.259 µM (active)
CC1CCN(C(=O)c2ccc(S(=O)(=O)Cc3cc(F)ccc3F)c([N+](=O)[O-])c2)CC1,,23.1 µM (active)
COc1ccc(C)cc1-n1c(-c2ccc(C)cc2)cc2c1CC(C)(C)CC2=O,-7.59% (inactive),
CC(C)c1ccc2oc(-c3cc(NC(=O)c4cccs4)ccc3Cl)nc2c1,3.62% (inactive),
Cc1cccnc1NC(=O)c1cccc(S(=O)(=O)N2CCN(c3ccc(F)cc3)CC2)c1,,20.6 µM (active)
COc1ccc(NC(=O)COC(=O)C2COc3ccccc3O2)cc1 (stereo not given),2.9% (inactive),
N#CC(C#N)=CN=c1ccn(Cc2ccc(Cl)cc2Cl)cc1,,16.4 µM (active)
COc1ccccc1Cn1c(CO)nc2ccccc21,-2.97% (inactive),
COc1cc2c(=O)c(S(=O)(=O)c3ccc(C(C)C)cc3)cn(Cc3ccccc3C)c2cc1OC,9.54% (inactive),
Cc1ccc(-c2cnc(C3CC3)o2)cc1S(=O)(=O)Nc1cccc(C)c1C,-2.72% (inactive),
CCOc1n[nH]c(-c2ccccc2)n1,47.7% (inactive),
CC1(C(=O)O)CCN1C(=O)/C=C/c1ccccc1 (stereo not given),0% (inactive),

SMILES,"activity change, negative = cytotoxic",Potency
O=C(c1ccc(Cl)cc1)n1nc(-c2cccnc2)nc1NCc1ccc(F)cc1,5.88% (inactive),
O=S1(=O)N=C(Oc2cccc(Br)c2)c2ccccc21,0% (inactive),
CC(=O)c1cc(-c2ccccc2)[nH]c1N1CCCC1,0% (inactive),
COc1ccc(-c2c(C)cc3oc(=O)cc(-c4ccccc4)c3c2C)cc1C=O,0% (inactive),
O=C(Cn1ncc(N2CCCC2)c(Br)c1=O)c1ccc(Cl)cc1,-13.7% (inactive),
COC(=O)c1ccccc1NC(=O)c1cc(-c2ccccc2O)no1,6% (inactive),
Cc1cc(C)c(NC(=O)Cn2c(SCC(=O)NCc3ccccc3)nc3ccccc32)c(C)c1,10.2% (inactive),
CCOC(=O)c1cc(-c2sc(NC(=O)c3ccccc3)nc2C)n(Cc2ccccc2)n1,,23.1 µM (active)
Cn1cc([N+](=O)[O-])c(C(=O)Nc2ccc3c(c2)OCCO3)n1,-20.5% (inactive),
COc1cc(NC(=O)c2ccccc2)c(OC)cc1NC(=O)Cc1ccccc1,5.6% (inactive),
Cc1cccc(NC(=O)CSc2ncc(-c3ccccc3)[nH]2)c1C,4.52% (inactive),
CCc1ccc(NC(=O)c2cc(S(=O)(=O)NC3CCCCCC3)ccc2F)cc1,-5.14% (inactive),
Cc1ccc(OCCn2c(CNc3ccccc3C)nc3ccccc32)cc1,2.01% (inactive),
O=[N+]([O-])c1ccc(NS(=O)(=O)c2ccccc2)c(Cl)c1,,16.4 µM (active)
CCOc1ccc(-n2c(O)c(/C=N/Nc3nc(C)cc(C)n3)c3ccccc3c2=O)cc1,,20.6 µM (active)
O=C(Cn1c(=O)n(Cc2ccco2)c(=O)c2ccccc21)NCC1CCCO1 (stereo not given),7.23% (inactive),
O=C(COc1ccccc1F)Nc1ccc(C(=O)OCc2cc(=O)n3nc(C4CC4)sc3n2)cc1,1.59% (inactive),
O=c1[nH]c(CCl)nc2cc(-c3ccc(Cl)cc3)sc12,,9.2 µM (active)
Cc1nn(CC(=O)O)c(=O)c2cc3cc(F)ccc3n12,-16.2% (inactive),
COc1ccc(NC(=O)CSc2nccn2Cc2ccc3c(c2)OCO3)cc1,15.4% (inactive),
Cc1cc(C)nc(N/N=C/c2c(CO)cnc(C)c2O)n1,13.8% (inactive),
Cc1ccc(NC(=O)Nc2sc3nc4n(c(=O)c3c2C)CCC(C)CC4)c(Cl)c1 (stereo not given),-1.46% (inactive),
Cc1ccc(OCC(=O)Nc2ccc(Cl)c(-c3nc4ccccc4[nH]3)c2)cc1C,0.112% (inactive),
COc1cccc(C(c2c(O)cc(C)n(Cc3ccco3)c2=O)N2CCN(c3ccccc3)CC2)c1 (stereo not given),3.01% (inactive),
Cc1cc(C)cc(Nc2ncnc3onc(-c4ccc(F)cc4)c23)c1,-3.07% (inactive),

SMILES,"activity change, negative = cytotoxic",Potency
CN(Cc1ccccc1)c1ccc(/C=C/c2ccnc3ccccc23)cc1,-20.7% (inactive),
Cc1ccc(Nc2nc(-c3ccc(O)cc3O)cs2)nc1,,20.6 µM (active)
CCOc1ccc(C(CCc2ccccc2)NC(=O)c2ccc(OC)c(OC)c2)cc1OCC (stereo not given),-6.52% (inactive),
CCc1ccc(NC(=O)CN2CCSc3ccc(S(=O)(=O)N4CCCC4)cc32)cc1,,16.4 µM (active)
C(=Nc1ccc(/C=C/c2ccnc3ccccc23)cc1)c1cc2c3c(c1)CCCN3CCC2,0% (inactive),
Cc1cc(NC(=O)c2cccc(Cl)c2)ccc1-c1cc2ccccc2oc1=O,-2.7% (inactive),
COc1cc2c(cc1OC)CN(C(=O)c1cc(=O)c3ccccc3o1)CC2,,2.91 µM (active)
COc1ccc(NC(=O)CN2CCCN(Cc3ccccc3)S2(=O)=O)cc1,-9.93% (inactive),
O=[N+]([O-])c1ccc(S(=O)(=O)N2CCN(c3nc(-c4ccccc4)nc4ccccc34)CC2)cc1,29.8% (inactive),
CC(C)(C)c1ccc(S(=O)(=O)N2CCN(C(=O)c3cc(-c4ccc(Br)cc4)n[nH]3)CC2)cc1,1.19% (inactive),
Cn1ccc(=NC=C(C#N)C#N)c2ccccc21,-7.89% (inactive),
CCOc1ccc(CC(=O)NCCc2csc3nc(-c4ccccc4F)nn23)cc1,0.131% (inactive),
CCN(CC)S(=O)(=O)c1ccc(NC(=O)c2cnc(C)cn2)cc1,17.5% (inactive),
CS(=O)c1ccc(/C=C2\C=Cc3ccccc32)cc1 (stereo not given),,inactive
Cc1cccc(C(=O)NCCc2nc3ccccc3n2Cc2ccccc2Cl)c1,-12% (inactive),
CCN(Cc1ccccc1)S(=O)(=O)c1ccc2c(c1)CCCN2C(C)=O,4.43% (inactive),
COc1ccc(-c2nc(=N)sn2-c2ccccc2)cc1,-25.8% (inactive),
CCCc1nc2scc(-c3ccc(C)cc3)c2c(=O)n1N,-2.91% (inactive),
COc1ccc(Nc2cc(Sc3ccc(OC)cc3)ncn2)cc1,-20.2% (inactive),
CCc1ccccc1N1CN(Cc2ccco2)CNC1=S,2.61% (inactive),
CCCCC(CCCC)c1ccc(C=Nc2ccc(/C=C/c3ccnc4ccccc34)cc2)cc1,0% (inactive),
COc1ccc2c(c1)c(N1CCCC1=O)c(C(=O)Nc1ccc(OC)c(Cl)c1)n2C,-21.1% (inactive),
Cc1cccc(CSc2nc3ccncc3n2Cc2ccc(C(=O)O)cc2)c1,2.92% (inactive),
COc1ccc(CNc2nc(-c3ccc(Cl)cc3)cc(C(F)(F)F)n2)cc1,2.34% (inactive),
O=C(CCc1nc(CN2CCN(S(=O)(=O)c3ccc(Cl)cc3)CC2)no1)N1CCCCC1,10.5% (inactive),
